Here are results for 14 molecules from PubChem BioAssay.

Experiment [1] can be described thus: inhibitors of TNFa-induced NFkB p65 translocation, primary screen, imaging, HUVEC, MLSMR starter and 10KST1 sets (AID 438;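 active = inhibition above 20% together with a positive visual image hit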;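 also: compound added about 3h40 before a 20 min TNFalpha stimulation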;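 as to inhibition: signal is the nuclear over cytoplasmic p65 intensity ratio per well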). Particulars: HUVEC TNFa-induced p65 nuclear translocation; cell count: measured here: nuclei count (cytotoxicity indicator), at 2.08 µM; inhibition: at 2 µM, stronger effect = higher value, 0% TNFa-plus-vehicle, 100% no-TNFa wells.
A short description of experiment [2]: reduction of polyQ htt aggregates in cells – imaging, exon1htt(103Q)mCFP cells, high-content imaging, primary screen (AID 483;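 active = visual image review flags a hit and inhibition of aggregation exceeds 20%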;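 also: compound exposure lasted 3 days before fixation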;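 as to nuclei count: percent of the per-plate median nuclei count of sample wells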). The settings on record: exon1htt(103Q)mCFP cell line, aggregate imaging, at 2 µM; inhibition of aggregation: stronger effect = higher value; nuclei count: measured here: cell count, toxicity.
The nature of experiment [3]: endothelial E-selectin expression blockers – imaging, HUVEC, immunofluorescence, MLSMR starter and 10KST1 sets, primary screen (AID 487;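 active = visually confirmed hit in the image check and inhibition above 20%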;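 as to inhibition: signal is fraction of cell area covered by stained E-selectin grains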;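 as to nuclei count: 100% = median nuclei count of all wells on the same plate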). The settings on record: HUVEC TNFalpha-induced E-selectin immunofluorescence imaging, at 2 µM; inhibition: stronger effect = higher value; nuclei count: measured here: cell number, toxicity.
In experiment [4] the target is Voltage-gated potassium channel subunit beta-2 (Rattus norvegicus) (UniProt P62483). As to the kind of experiment: inhibitors of rat Kvbeta2 reductase activity – biochemical, NADPH fluorescence, primary screen (AID 622;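 active = fluorescence slope higher than the sample average by over 3 SD, cut at about -0.22 in these data, passing the limit was not always enough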;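 also: slope of raw intensity against log time taken from 70 to 1610 s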). The settings on record: recombinant KvBeta, 4-cyanobenzaldehyde reduction, at 10 µM, stronger effect = higher value.
Chain of Voltage-gated potassium channel subunit beta-2 (Rattus norvegicus) (P62483 whole entry, looked up): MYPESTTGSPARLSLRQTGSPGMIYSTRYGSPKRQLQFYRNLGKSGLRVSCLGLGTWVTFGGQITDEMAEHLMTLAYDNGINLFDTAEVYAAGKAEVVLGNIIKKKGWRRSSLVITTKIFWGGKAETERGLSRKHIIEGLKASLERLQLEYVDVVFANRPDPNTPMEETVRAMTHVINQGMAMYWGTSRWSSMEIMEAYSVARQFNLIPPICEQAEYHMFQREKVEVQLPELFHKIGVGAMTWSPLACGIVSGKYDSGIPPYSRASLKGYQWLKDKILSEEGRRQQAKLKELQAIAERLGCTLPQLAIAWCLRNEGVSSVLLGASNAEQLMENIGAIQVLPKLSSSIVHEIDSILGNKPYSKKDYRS
Experiment [5] has the same target. Put plainly: enhancers of rat Kvbeta2 NADPH turnover – biochemical, NADPH fluorescence, primary screen (AID 623;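 active = NADPH fluorescence slope more negative than the mean of all samples by about 3 SD, 99.7% confidence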;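 also: fluorescence intensity change per second fitted from 20 to 320 s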). The settings on record: Recombinant KvBeta, NADPH fluorescence decrease slope, 10 min; at 10 µM; stronger effect = lower value.
Experiment [6] has as its target Alpha-2C adrenergic receptor (Homo sapiens) (UniProt P18825). As to the kind of experiment: compounds altering alpha2C-coupled GIRK flux – cell-based, HEK293 alpha2C/GIRK1/2, thallium flux, primary screen (AID 624).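 Also: slope of fluorescence ratio to pre-addition baseline per second over 15 to 24 s.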 Particulars: thallium flux BTC fluorescence, at 10 µM, actives lie on both sides.
The nature of experiment [7]: blockers of RIG-like receptor reporter activation – cell-based, Sendai virus stimulus, luciferase, 10K MLSCN set, TLR/RLR signaling modifier project, primary screen (AID 602276;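 active = inhibition at or above 50% at 10 µM; inactive = inhibition below 50%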;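 also: firefly luciferase from ISG56 promoter only with Renilla not read in this screen; 0% = Sendai virus plus DMSO and 100% = medium plus DMSO without virus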). Particulars: HEK293 RL24 IRF3 luciferase reporter, at 10 µM, stronger effect = higher value.
Experiment [8] is described as follows: TLR3 IRF3 reporter activation blockers – cell-based, poly I:C stimulus, luciferase, 10K MLSCN set, primary screen (AID 602277;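 active = inhibition of the reporter signal at or above 50%; inactive = inhibition below 50%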). Particulars: HEK293-TLR3 RL24 IRF3 luciferase reporter, at 10 µM, stronger effect = higher value. Background: In a reporter assay the amount or activity of a reporter protein is the signal.

Active and inactive are the calls of the source.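 The calls were made as follows, unless noted: active = fluorescence slope after compound addition differing from the mean of all screened samples at 99.7% confidence, in either direction; inactive = the rest.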

Chain of Alpha-2C adrenergic receptor (Homo sapiens) (P18825 whole entry, looked up): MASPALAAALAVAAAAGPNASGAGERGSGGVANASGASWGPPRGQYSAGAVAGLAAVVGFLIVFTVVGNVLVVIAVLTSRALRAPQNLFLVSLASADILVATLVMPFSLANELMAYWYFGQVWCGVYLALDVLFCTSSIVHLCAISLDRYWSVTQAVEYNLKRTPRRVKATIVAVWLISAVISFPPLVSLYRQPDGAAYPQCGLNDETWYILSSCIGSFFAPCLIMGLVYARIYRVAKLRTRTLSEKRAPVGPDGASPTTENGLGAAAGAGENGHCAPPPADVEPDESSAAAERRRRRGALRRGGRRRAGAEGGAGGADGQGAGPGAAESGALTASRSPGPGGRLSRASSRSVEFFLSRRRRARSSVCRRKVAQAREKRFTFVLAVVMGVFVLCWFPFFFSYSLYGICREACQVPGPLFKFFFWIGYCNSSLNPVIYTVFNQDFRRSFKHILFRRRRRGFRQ

As to `CCC(C)NC(=O)c1cn(CC)c2ccc(S(=O)(=O)N(C)C)cc2c1=O` (centres undefined), in experiment [1], the cell count was determined as 603. Further, the inhibition (in general, the drop in the measured response relative to a control, in per cent) in experiment [1] was -11.6% (inactive); in experiment [3] it was -70.7% (inactive); in experiment [7], 19.1% (inactive); in experiment [8], 29.7% (inactive). For the same molecule, in experiment [2], the inhibition of aggregation is -11.6% (inactive). In addition, the nuclei count in experiment [2] turned out to be 111%; in experiment [3], 125%. In addition, the fluorescence slope in experiment [4] is -0.376 (inactive). Moreover, the NADPH fluorescence slope in experiment [5] is 1.4e-05 (inactive). Further, the slope in experiment [6] is 0.00604 (inactive).
As to `Cc1onc(-c2ccccc2Cl)c1C(=O)Nc1cccnc1`, the cell count in experiment [1] amounted to 286. In addition, the inhibition in experiment [1] is -2.3% (inactive); in experiment [3] it was -78.5% (inactive); in experiment [7], 0.844% (inactive); in experiment [8], 32.2% (inactive). For the same molecule, the inhibition of aggregation in experiment [2] is 1.8% (inactive). For the same molecule, the nuclei count stood at 106% in experiment [2] and 148% in experiment [3]. The fluorescence slope in experiment [4] is -0.452 (inactive). Further, the NADPH fluorescence slope in experiment [5] was 2.6e-05 (inactive). The slope in experiment [6] is 0.00566 (inactive).
As to `Cc1ccc(S(=O)(=O)N2CCN(S(=O)(=O)N(C)C)CC2)cc1`, the cell count in experiment [1] was found to be 362. Besides, the inhibition in experiment [1] was 4.3% (inactive); in experiment [3], 8.9% (inactive); in experiment [7] it was 12.1% (inactive); in experiment [8] it was 15.4% (inactive). Moreover, the inhibition of aggregation in experiment [2] was -29.3% (inactive). Also, the nuclei count amounted to 101% in experiment [2] and 111% in experiment [3]. For the same molecule, the fluorescence slope in experiment [4] was -0.518 (inactive). Moreover, the NADPH fluorescence slope in experiment [5] was -1.8e-06 (inactive). The slope in experiment [6] is 0.00563 (inactive).
For `O=c1c2cc(N3CCOCC3)ccc2[nH]c(=S)n1CCCN1CCCC1`, the cell count in experiment [1] stood at 739. For the same molecule, the inhibition in experiment [1] was 3% (inactive); in experiment [3], -35% (inactive); in experiment [7] it was 3.61% (inactive); in experiment [8], 32.7% (inactive). Also, the inhibition of aggregation in experiment [2] was 6.2% (inactive). Besides, the nuclei count in experiment [2] stood at 105%; in experiment [3], 106%. Besides, the fluorescence slope in experiment [4] is -0.0484 (active). The NADPH fluorescence slope in experiment [5] is -1.6e-06 (inactive). Moreover, in experiment [6], the slope was 0.00568 (inactive).
Turning to `Cc1cc(CN2CCN(CCC#N)CC2)c(O)c(C2(C)CCCCC2)c1`, the cell count in experiment [1] is 527. Besides, the inhibition in experiment [1] is -12.3% (inactive); in experiment [3] it was -197% (inactive); in experiment [7], -14.9% (inactive); in experiment [8], 4.95% (inactive). The inhibition of aggregation in experiment [2] was 5.3% (inactive). The nuclei count in experiment [2] was found to be 98.4%; in experiment [3] it was 90.4%. Further, the fluorescence slope in experiment [4] is -0.541 (inactive). Moreover, in experiment [5], the NADPH fluorescence slope was 4e-05 (inactive). In addition, the slope in experiment [6] was 0.00432 (inactive).
For `O=C(NC1CCCCC1)C(c1ccccc1)N(Cc1ccco1)C(=O)Cn1cnc2ccccc21` (centres undefined), in experiment [1], the cell count was found to be 375. Also, the inhibition in experiment [1] was -1.6% (inactive); in experiment [3] it was -70.5% (inactive); in experiment [7], 9.18% (inactive); in experiment [8], 20.8% (inactive). In addition, in experiment [2], the inhibition of aggregation was -19.6% (inactive). Moreover, the nuclei count in experiment [2] was found to be 114%; in experiment [3], 108%. Besides, in experiment [4], the fluorescence slope is -0.586 (inactive). In experiment [5], the NADPH fluorescence slope is -3.7e-05 (inactive). Further, the slope in experiment [6] was 0.00243 (inactive).
On to `COCCN(C(=O)CCC(=O)Nc1ccccn1)C(C(=O)NC1CCCC1)c1ccc(OC)cc1` (centres undefined), for which, in experiment [1], the cell count is 528. Moreover, the inhibition in experiment [1] is -26.5% (inactive); in experiment [3] it was -44.5% (inactive); in experiment [7], 1.15% (inactive); in experiment [8], 23.2% (inactive). In addition, the inhibition of aggregation in experiment [2] is 16.1% (inactive). The nuclei count in experiment [2] turned out to be 105%; in experiment [3], 92%. In experiment [4], the fluorescence slope is -0.395 (inactive). Moreover, in experiment [5], the NADPH fluorescence slope was -9e-05 (inactive). Also, the slope in experiment [6] is 0.00514 (inactive).
Regarding `CCOCCCNC(=O)C1CC(=O)N(C2CCCC2)C1` (centres undefined), the cell count in experiment [1] turned out to be 536. Moreover, the inhibition in experiment [1] was -6.8% (inactive); in experiment [3], 11.6% (inactive); in experiment [7], 15.9% (inactive); in experiment [8], 18.9% (inactive). Also, in experiment [2], the inhibition of aggregation is 1.5% (inactive). In addition, the nuclei count is 103% in experiment [2] and 118% in experiment [3]. Moreover, in experiment [4], the fluorescence slope is -0.495 (inactive). Besides, in experiment [5], the NADPH fluorescence slope is -1.6e-05 (inactive). In addition, the slope in experiment [6] was 0.00627 (inactive).
Turning to `CCSc1nc2c(c(=O)[nH]1)C(c1cccnc1)C(C(=O)OC(C)C)=C(C)N2` (centres undefined), the cell count in experiment [1] came out at 500. Further, the inhibition in experiment [1] was 3.8% (inactive); in experiment [3], -57.7% (inactive); in experiment [7], 1.95% (inactive); in experiment [8], 25.7% (inactive). The inhibition of aggregation in experiment [2] was 19.4% (inactive). In addition, the nuclei count in experiment [2] is 93.1%; in experiment [3] it was 103%. Also, the fluorescence slope in experiment [4] is -0.475 (inactive). In addition, in experiment [5], the NADPH fluorescence slope is -1.6e-05 (inactive). For the same molecule, the slope in experiment [6] was 0.00631 (inactive).
For the molecule `Cc1csc(NC(=O)CSc2nnc(Cc3cccn3C)n2-c2ccc(F)cc2)n1`, the cell count in experiment [1] was 688. In addition, the inhibition in experiment [1] is -3.4% (inactive); in experiment [3], -48.6% (inactive); in experiment [7] it was -11.3% (inactive); in experiment [8] it was 8.94% (inactive). Also, the inhibition of aggregation in experiment [2] is 12.8% (inactive). For the same molecule, the values for the nuclei count in experiment [2] and in experiment [3] were 74% and 105%, respectively. Further, the fluorescence slope in experiment [4] is -0.57 (inactive). Also, in experiment [5], the NADPH fluorescence slope is 2e-05 (inactive). For the same molecule, the slope in experiment [6] was 0.00588 (inactive).
In the case of `COc1ccc(-c2nc3c(n2O)CCC/C3=N\O)cc1`, in experiment [1], the cell count was 319. For the same molecule, the inhibition in experiment [1] is -8% (inactive); in experiment [3], -2.4% (inactive); in experiment [7], -16.5% (inactive); in experiment [8], -26.8% (inactive). Besides, in experiment [2], the inhibition of aggregation is 0.2% (inactive). In addition, the nuclei count in experiment [2] came to 98.1%; in experiment [3], 113%. The fluorescence slope in experiment [4] was -0.413 (inactive). For the same molecule, in experiment [5], the NADPH fluorescence slope was -7.6e-05 (inactive). For the same molecule, in experiment [6], the slope is 0.00746 (inactive).
As for `CCOC(=O)c1[nH]c(C)c(C(=O)NC)c1C`, in experiment [1], the cell count came out at 627. The inhibition was -1.3% (inactive) in experiment [1], -37.7% (inactive) in experiment [3], 9.49% (inactive) in experiment [7] and 27.6% (inactive) in experiment [8]. For the same molecule, in experiment [2], the inhibition of aggregation was 0.2% (inactive). Also, the results for the nuclei count in experiment [2] and in experiment [3] were 105% and 103%, respectively. Also, in experiment [4], the fluorescence slope is -0.563 (inactive). Besides, the NADPH fluorescence slope in experiment [5] was -1.3e-05 (inactive). Moreover, in experiment [6], the slope is 0.00529 (inactive).
For `COC(=O)C(O)(CC(=O)c1ccc(OC)cc1)C(F)(F)F` (centres undefined), the cell count in experiment [1] turned out to be 778. Moreover, the inhibition is -12.8% (inactive) in experiment [1], 36% (inactive) in experiment [3], 9.29% (inactive) in experiment [7] and 9.82% (inactive) in experiment [8]. The inhibition of aggregation in experiment [2] was 4.5% (inactive). In addition, the nuclei count was determined as 100% in experiment [2] and 99.4% in experiment [3]. In addition, the fluorescence slope in experiment [4] is -0.507 (inactive). Moreover, the NADPH fluorescence slope in experiment [5] was -1.8e-05 (inactive). Moreover, the slope in experiment [6] is 0.0048 (inactive).
`Cc1c(NC(=O)C(C)OC(=O)c2cc3c4ccccc4n(C)c3s2)c(=O)n(-c2ccccc2)n1C` (centres undefined): the cell count in experiment [1] turned out to be 405. Besides, the inhibition in experiment [1] was -1.3% (inactive); in experiment [3], -1.3% (inactive); in experiment [7], 25.6% (inactive); in experiment [8], 34.4% (inactive). For the same molecule, the inhibition of aggregation in experiment [2] is -35.1% (inactive). The nuclei count in experiment [2] stood at 67.6%; in experiment [3], 107%. Further, the fluorescence slope in experiment [4] is -0.481 (inactive). For the same molecule, in experiment [5], the NADPH fluorescence slope is -3.8e-06 (inactive). Besides, in experiment [6], the slope is 0.0038 (inactive).
